Sampled rows, rich in hits. Any-hit rate of the full collection: about 9%.
G9a inh: qHTS Assay for Inhibitors of Histone Lysine Methyltransferase G9a; G9a H3K9 monomethylation, AlphaScreen, 2 h; Histone-lysine N-methyltransferase EHMT2 (Homo sapiens), Q96KQ7; AID 504332, 2011; 8.8% of 350,000 active; Potency, µM (doses to about 102 µM), for inactives: at the top dose activity, negative = inhibition, usual class: inhibitors; also: % is scaled to controls: 0 for no effect and ±100 for the full control effect; nearly all actives have a fitted effect of over 75% in size
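G9a (20 nM) was preincubated 15 min with compound, then reacted 2 h at room temperature with 500 nM biotin-H3K9 peptide and 20 µM SAM. Monomethyl-H3K9 detected by AlphaScreen using anti-H3K9me1 antibody.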
ALOX12 inh: Primary qHTS assay for inhibitors of human arachidonate 12S-lipoxygenase (ALOX12): Round 2; 1.1% of 580,000 active; Polyunsaturated fatty acid lipoxygenase ALOX12 (Homo sapiens), P18054; purified 12hLO, xylenol orange hydroperoxide absorbance; Potency, µM (top dose mostly 108 µM), for the others: at the highest dose activity change, negative = inhibition, most hits filed as inhibitors; AID 1671190, 2021; also: % is scaled to controls: 0 for no effect and ±100 for the full control effect
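Purified human 12hLO (150 nM final) in 25 mM Hepes, 0.01% Triton X-100, pH 7.0 was preincubated 15 min at room temperature with compound. Then 40 uM arachidonic acid was added, 30 min. Hydroperoxide was read by Fe-XO absorbance ratio 573/405 nm.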
PLK1 PBD inh: qHTS for Inhibitors of PLK1-PDB (polo-like kinase 1 - polo-box domain): Primary Screen; Potency, µM, without a hit: max response, negative = inhibition, hits mostly inhibitors; Serine/threonine-protein kinase PLK1 (Homo sapiens), P53350; Plk1 PBD binding of FITC phosphopeptide, fluorescence polarization; 2.8% of 360,000 active; also: series mostly up to about 57 µM; % is scaled to controls: 0 for no effect and ±100 for the full control effect; nearly all actives have a fitted effect of over 65% in size
Target sequence (P53350 whole entry, looked up, the tested form may be a part): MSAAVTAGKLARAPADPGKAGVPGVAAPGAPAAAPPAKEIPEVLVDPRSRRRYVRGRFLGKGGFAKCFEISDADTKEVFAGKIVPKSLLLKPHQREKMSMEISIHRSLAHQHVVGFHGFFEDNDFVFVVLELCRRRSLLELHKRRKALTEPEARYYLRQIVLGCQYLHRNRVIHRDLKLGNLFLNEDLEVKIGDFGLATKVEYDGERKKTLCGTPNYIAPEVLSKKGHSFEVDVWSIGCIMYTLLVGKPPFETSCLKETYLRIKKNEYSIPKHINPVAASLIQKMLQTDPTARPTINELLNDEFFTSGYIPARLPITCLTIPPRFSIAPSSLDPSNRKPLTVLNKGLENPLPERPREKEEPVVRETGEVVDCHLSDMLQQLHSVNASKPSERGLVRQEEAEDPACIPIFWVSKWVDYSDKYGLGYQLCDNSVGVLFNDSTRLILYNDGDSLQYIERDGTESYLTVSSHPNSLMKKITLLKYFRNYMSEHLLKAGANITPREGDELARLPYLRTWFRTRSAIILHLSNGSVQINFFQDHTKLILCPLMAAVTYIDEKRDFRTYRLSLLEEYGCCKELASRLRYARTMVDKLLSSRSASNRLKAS
JMJD2A Tudor: qHTS Assay for Inhibitors of JMJD2A-Tudor Domain; AID 504339, 2011; 4.4% of 390,000 active; Potency, µM (highest dose often 114 µM), for the others: at the highest dose activity change, negative = inhibition, usual class: inhibitors; Lysine-specific demethylase 4A (Homo sapiens), O75164; AlphaScreen JMJD2A-Tudor / H3K4me3 peptide binding; also: % is scaled to controls: 0 for no effect and ±100 for the full control effect; nearly all actives have a fitted effect of over 50% in size
HP1b binding inh: HTS for Inhibitors of HP1-beta Chromodomain Interactions with Methylated Histone Tails; AlphaScreen HP1-beta / biotin-H3K9me3 peptide binding; Potency, µM (highest dose often 114 µM), for the others: at the highest dose activity change, negative = inhibition, hits mostly inhibitors; 0.56% of 390,000 active; also: nearly all actives have a fitted effect of over 70% in size
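Compound inhibition of the preformed complex between 50 nM HP1-beta and 50 nM biotinylated H3K9me3 peptide was read by AlphaScreen. Buffer was PBS pH 7.4 with 0.01% Tween-20. Incubations ran 30 min at room temperature, with 10 ug/mL donor/acceptor beads.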
BAZ2B inh: qHTS Assay for Inhibitors of BAZ2B. Bromodomain adjacent to zinc finger domain protein 2B (Homo sapiens), Q9UIF8. AlphaScreen BAZ2B-H3K14Ac peptide displacement. Potency, µM (doses to about 114 µM), for inactives: at the top dose activity change, negative = inhibition, actives largely listed as inhibitors. 4.4% of 360,000 active; also: % is scaled to controls: 0 for no effect and ±100 for the full control effect; nearly all actives have a fitted effect of over 60% in size
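BAZ2B (50 nM) with biotin-H3(5-23)K14Ac peptide (50 nM) in PBS pH 7.4, 0.01% Tween-20, preformed 30 min, then compound 30 min at room temperature; top concentration 110uM. AlphaScreen streptavidin donor/nickel chelate acceptor beads (10 ug/mL final), 20 min dark, signal read.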
Numbers without * were called inactive; [ ] = another dose, or the depositor's remark. Calls follow the shape of the dose curve; as a rule, active = well fitted curve in the direction sought with a large enough effect; inconclusive = small, poorly fitted or top-dose-only effect, or another doubt; inactive = no such curve, though single readings can be large; an effect the other way counts as inactive or inconclusive. Potency is read from the fitted curve at half-maximal effect.

What do the screens show for `CC(C)NC(=S)N1CCC(Cc2ccccc2)CC1`?
G9a inh: 12%; ALOX12 inh: -6%; PLK1 PBD inh: 0%; JMJD2A Tudor: -18%; HP1b binding inh: 38%; BAZ2B inh: -3%

What do the screens show for `CC1CC(NC(=O)N(C)C)N(C)C(=O)N1` (configuration not stated)?
G9a inh: 2%; ALOX12 inh: -6%; PLK1 PBD inh: -14%; JMJD2A Tudor: 5%[57.1 µM]; HP1b binding inh: 45%; BAZ2B inh: 2%

Results for O=C(Nc1nc(-c2ccco2)c(-c2ccco2)s1)C1CC(=O)N(c2ccc3c(c2)OCCO3)C1 (configuration not stated) ?
G9a inh: inconclusive; ALOX12 inh: inconclusive; PLK1 PBD inh: inconclusive; JMJD2A Tudor: 25µM*; HP1b binding inh: -87%; BAZ2B inh: 11µM*

What do the screens show for `CCCCCC(=O)NC(=S)NC1C2CC3CC(C2)CC1C3` (configuration not stated)?
G9a inh: 45µM*; ALOX12 inh: inconclusive; PLK1 PBD inh: inconclusive; JMJD2A Tudor: 0%; HP1b binding inh: 56%; BAZ2B inh: -4%

How did O=C1CCN(S(=O)(=O)c2ccccc2)CCCN(C(=O)c2ccsc2)CCN1 do in these assays?
ALOX12 inh: 42%

How did O=C(NN1CCOCC1)c1cn(-c2ccccc2)nc1-c1cccs1 do in these assays?
G9a inh: 1%[59 µM]; ALOX12 inh: 27%; PLK1 PBD inh: 24µM*; JMJD2A Tudor: -7%[11.4 µM]; HP1b binding inh: 6%; BAZ2B inh: 3%

Results for O=C(O)Cc1ccc2[nH]c3ccc(CC(=O)O)cc3c2c1 ?
G9a inh: inconclusive; ALOX12 inh: 19%; PLK1 PBD inh: -11%; JMJD2A Tudor: -30%; HP1b binding inh: 30%; BAZ2B inh: -31%

How did CCc1ccc2[nH]c(C(=O)N(C)c3ccc(F)cc3F)cc2c1 do in these assays?
G9a inh: 40µM*; ALOX12 inh: -6%; PLK1 PBD inh: -14%; JMJD2A Tudor: -13%; HP1b binding inh: 27%; BAZ2B inh: -12%

How did Cc1occc(=O)c1OC(=O)Nc1ccc(Cl)c(Cl)c1 do in these assays?
G9a inh: inconclusive; ALOX12 inh: inconclusive; PLK1 PBD inh: -11%; JMJD2A Tudor: 25µM*; HP1b binding inh: 5%; BAZ2B inh: -1%

Results for CCN(CC)c1ccc(/C=N/N2CCOCC2)cc1 ?
G9a inh: 11µM*; ALOX12 inh: inconclusive; PLK1 PBD inh: -8%; JMJD2A Tudor: inconclusive; HP1b binding inh: inconclusive; BAZ2B inh: inconclusive

How did NC(=O)COC(=O)/C=C/c1ccccc1[N+](=O)[O-] do in these assays?
G9a inh: -5%; ALOX12 inh: 0%; PLK1 PBD inh: -26%; JMJD2A Tudor: -29%; HP1b binding inh: -7%; BAZ2B inh: -29%

How did COc1ccccc1C(=O)N/C(=C\c1cn(S(=O)(=O)N(C)C)c2ccccc12)C(=O)NCCCn1ccnc1 do in these assays?
G9a inh: -1%[59 µM]; ALOX12 inh: -16%; JMJD2A Tudor: inconclusive; HP1b binding inh: 26%; BAZ2B inh: inconclusive

How did CCN1CCN(c2oc(COc3ccc(-c4ccccc4)cc3)nc2C#N)CC1 do in these assays?
G9a inh: 40µM*; ALOX12 inh: 14%; PLK1 PBD inh: -9%; JMJD2A Tudor: inconclusive; HP1b binding inh: -60%; BAZ2B inh: 32µM*

What do the screens show for `Cc1cc(N2C(=O)C(O)=C(C(=O)c3ccco3)C2c2ccccc2F)no1` (configuration not stated)?
G9a inh: 79µM*; PLK1 PBD inh: -17%; JMJD2A Tudor: -31%; HP1b binding inh: 13%; BAZ2B inh: inconclusive

What do the screens show for `O=C(NCc1ccccc1)C1CCCN(S(=O)(=O)c2cccc3nonc23)C1` (configuration not stated)?
G9a inh: inconclusive; ALOX12 inh: -14%; PLK1 PBD inh: 1%; JMJD2A Tudor: -7%; HP1b binding inh: 27%; BAZ2B inh: -4%

How did CCOC(=O)C1CCCN(C(c2ccccn2)c2c(C)[nH]c3ccccc23)C1 (configuration not stated) do in these assays?
G9a inh: 1.4µM*; ALOX12 inh: inconclusive; PLK1 PBD inh: -16%; JMJD2A Tudor: -7%; HP1b binding inh: 5%; BAZ2B inh: -33%

How did CCC(C)N(C(=O)c1csnn1)C(C(=O)NCc1ccc(F)cc1)c1ccccc1 (configuration not stated) do in these assays?
G9a inh: 7%[59 µM]; ALOX12 inh: 0%; PLK1 PBD inh: 1%; JMJD2A Tudor: -12%; HP1b binding inh: 33%; BAZ2B inh: 1%

Results for Cn1c(SCC(=O)c2ccc(F)cc2)nnc1-c1cnccn1 ?
G9a inh: inconclusive; ALOX12 inh: 3%; PLK1 PBD inh: -1%; JMJD2A Tudor: -3%; HP1b binding inh: 31%; BAZ2B inh: 17%

How did COc1ccc(-n2c(=S)[nH]c3ccccc3c2=S)cc1 do in these assays?
G9a inh: 28%[2.33 µM]; ALOX12 inh: -2%; PLK1 PBD inh: -20%; JMJD2A Tudor: -18%; HP1b binding inh: 39%; BAZ2B inh: 5%

How did COC(=O)c1c(N2C(=O)CC(Sc3ccccc3C(=O)O)C2=O)sc2c1CCCC2 (configuration not stated) do in these assays?
G9a inh: 1.4µM*; ALOX12 inh: inconclusive; PLK1 PBD inh: 24µM*; JMJD2A Tudor: -29%; HP1b binding inh: 7%; BAZ2B inh: 50µM*

How did CCCCNC(=S)N=Nc1c(O)n(Cc2ccccc2)c2ccccc12 do in these assays?
G9a inh: 32µM*; ALOX12 inh: inconclusive; PLK1 PBD inh: -6%; JMJD2A Tudor: inconclusive; HP1b binding inh: inconclusive; BAZ2B inh: inconclusive

What do the screens show for `Cn1ccnc1C(=O)N1CC(F)(F)C[C@H]1c1nc(C2CC2)no1`?
ALOX12 inh: 6%

Results for CC1CCCCN1CC(O)COc1ccc(OCC(O)CN2CCCCC2C)cc1 (configuration not stated) ?
ALOX12 inh: 13%; PLK1 PBD inh: -11%; JMJD2A Tudor: -7%; HP1b binding inh: 19%; BAZ2B inh: 4%

How did O=C(/C=C/c1ccccc1[N+](=O)[O-])Oc1ccccc1 do in these assays?
G9a inh: 71µM*; BAZ2B inh: inconclusive
